CASP6 VEID inh: inhibitors of human caspase-6; P55212; inhibition, % at 12.5 µM; 350,000 compounds, 0.53% hits; AID 686996; purified caspase-6, Z-VEID-R110 cleavage fluorescence;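 active means mean inhibition across replicates at least about 35%, with every replicate also reaching that limit, limit read from the data; inconclusive means only one of the two criteria met; inactive means neither criterion met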;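 further: 0% = median of neutral control wells and 100% = no fluorescence left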
Target sequence (P55212 24-179 limits assumed): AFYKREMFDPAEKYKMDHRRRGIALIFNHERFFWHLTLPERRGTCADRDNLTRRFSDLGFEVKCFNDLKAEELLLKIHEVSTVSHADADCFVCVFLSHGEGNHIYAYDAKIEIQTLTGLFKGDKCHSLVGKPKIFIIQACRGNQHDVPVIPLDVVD
Target sequence (P55212 194-293 limits assumed): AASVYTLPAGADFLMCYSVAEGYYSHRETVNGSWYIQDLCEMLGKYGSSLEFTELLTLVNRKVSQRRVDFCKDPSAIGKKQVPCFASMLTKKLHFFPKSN
NSD2 HMT inh: inhibitors of human histone methyltransferase NSD2. O96028. NSD2 peptide methylation, AlphaScreen, 120 min. inhibition, % at 12.5 µM. 310,000 compounds, 0.54% hits; in the data active means inhibition above about 50%
ALR inh: human ALR oxidase inhibition via reduced H2O2; purified ALR, DTT oxidation, H2O2 HRP-luminol luminescence; inhibition, % (concentration not given with the values); 290,000 compounds, 3.8% hits;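 active means mean replicate inhibition above about 79%, with every replicate also reaching it, limit read from the data; inconclusive means only one of the two criteria met; inactive means mean below limit and not every replicate reaching it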
Target sequence (P55789 whole entry, looked up): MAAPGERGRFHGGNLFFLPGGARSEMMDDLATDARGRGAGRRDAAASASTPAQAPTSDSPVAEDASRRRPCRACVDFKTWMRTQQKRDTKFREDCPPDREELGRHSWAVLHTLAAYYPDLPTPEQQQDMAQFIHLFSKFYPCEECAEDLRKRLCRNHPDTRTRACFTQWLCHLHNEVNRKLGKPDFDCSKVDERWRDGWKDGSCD
HIV Env fusion: inhibitors of HIV Env-mediated cell fusion. HeLa-JRFL Env/CEM21 cell fusion, luciferase. inhibition, % at 12.3 µM. 360,000 compounds, 1.1% hits;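 active means mean replicate inhibition score of at least 50 and every replicate individually at or above 50; inconclusive means only one of the two criteria met; inactive means mean below 50 and not all replicates reaching 50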;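 further: 0% = plate neutral controls and 100% = maraviroc near 300 nM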
PglD DTNB: inhibitors of Campylobacter jejuni PglD acetyltransferase | purified PglD enzyme, DTNB colorimetric CoA detection | inhibition, % at 12.5 µM | 360,000 compounds, 0.098% hits | AID 602405; in the data active means inhibition above about 16%, passing the limit was not always enough; inconclusive means no clear call, values can overlap the other calls
F508del corr: CFTR F508del correction in bronchial cells; 350,000 compounds, 0.36% hits; activity (quench increase), % at 7.58 µM; CFBE cells, YFP halide quenching; stimulated with forskolin plus potentiator P3; % fluorescence drop versus neutral controls; AID 720511;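 active means mean added fluorescence quench of at least 8% versus neutral control, with both replicates also reaching 8%; inconclusive means only one of the mean or replicate conditions met; inactive means mean below 8% and not both replicates reaching 8%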;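 further: cells transiently co-express mutant CFTR-F508del with the halide-sensitive YFP; corrector assay measuring rescue of mutant channel to the surface after 24 h compound exposure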
Numbers without * were called inactive; u = inconclusive; x = not tested or not shown; [ ] = dose if it differs, or a comment. Compounds with a hit are over-represented: about 4.1% of the library has one in this group of screens.

SMILES	CASP6 VEID inh	NSD2 HMT inh	ALR inh	HIV Env fusion	PglD DTNB	F508del corr
Cc1cc(C)nc(SCc2cc(=O)c(OC(=O)c3cc([N+](=O)[O-])ccc3Cl)co2)n1	x	-3	94*	2	x	x
COc1ccc(NC(=O)N(C)C[C@H]2Oc3ccc(NC(=O)CCCCCC(=O)Nc4ccccc4N)cc3CC(=O)N([C@H](C)CO)C[C@H]2C)cc1	-1	x	x	-3[16.7 µM]	1	1
C[C@H](CO)N1C[C@H](C)[C@@H](CN(C)C(=O)C2CCCCC2)OCCCC[C@H](C)Oc2ccc(NC(=O)Nc3ccc4c(c3)OCO4)cc2C1=O	-1	x	x	-80[16.7 µM]	5	0
COc1ccc(N)cc1NC(=O)CN1CCCC1	-45	4	97*	0	-5	-1
Fc1ccc(-[n+]2nc(Nc3ccccc3)sc2-c2c(Cl)cccc2Cl)cc1	21	x	-16	-2	-1	2
CCCCn1c(SCC(=O)Nc2ccc(OC)cc2)nc2ccc(N3CCOCC3)cc2c1=O	x	-1	99*	14	1	x
CC(=O)N1CCN(c2ccc(NCc3cccc4ccccc34)cc2)CC1	-1	16	99*	3	-4	1
C[C@@H]1CN([C@@H](C)CO)C(=O)c2cc(NC(=O)C3CC3)ccc2O[C@H]1CN(C)Cc1ccc(C(=O)O)cc1	0	x	x	2[16.7 µM]	6	0
COc1ccc(S(=O)(=O)Nc2ccc3c(c2)CC(=O)N([C@@H](C)CO)C[C@H](C)[C@H](CN(C)Cc2ccc(C(=O)O)cc2)O3)cc1	3	x	x	-1[16.7 µM]	0	6
C/C(=N/Nc1ncc(Br)cn1)c1ccc(Br)cc1	2	-2	1	5	-2	-1
COc1ccccc1NC(=O)N1C[C@@H]2[C@H](c3ccccc31)[C@H](CO)N2C(=O)C1CC1	0	x	x	x	-9	3
CC(/C=C/c1ccco1)=N\NC(=O)c1cccnc1	x	1	-3	-21	x	x
COc1cc(C#N)c(N=C(SCC#N)N2CCOCC2)cc1OC	6	2	98*	-12	1	1
O=c1c(O[C@@H]2O[C@H](CO)[C@@H](O)[C@H](O)[C@H]2O)c(-c2ccc(O)cc2)oc2cc(O)cc(O)c12	x	x	94*	x	-1	x
N#C/C(=C\c1cc(Cl)c(OCc2ccc(Cl)cc2)c(Cl)c1)C(N)=O	x	x	2	x	x	x
Cc1ccccc1N=Nc1c(N)n[nH]c1N	2	21	93*	-23	-3	-5
Cc1ccc(-c2ccc(C)c(N)c2C)c(C)c1N	0	5	83*	-1	x	-1
Clc1ccc(N2CCN(c3ccnc(Cl)n3)CC2)cc1	-1	1	59	1	x	0
CCCCN(C)CCCNC(=O)c1cc(=O)[nH]c2ccc(S(=O)(=O)N3CCCCC3C)cc12 (configuration not stated)	-35	25	-1	60*	x	2
CCOC(=O)c1c(C)oc2c1c(C=NCC1CCCO1)c(O)c1ccccc12 (configuration not stated)	x	99*	x	4	4	x
Oc1ccc(Nc2nc(Cl)nc(NCc3ccco3)n2)cc1	1	2	99*	-5	x	3
Cc1c(/C=N\NC(=O)C2(C)CC2(Cl)Cl)cnn1C (configuration not stated)	x	-4	3	x	4	x
Cc1cccc(-c2nc(CSCC(=O)NCCCN3CCOCC3)c(C)o2)c1	x	1	99*	1	5	x
Cc1cccc(S(=O)(=O)N2C[C@H](O)COC[C@H]3O[C@H](CC(=O)Nc4ccccc4)CC[C@@H]32)c1	-2	x	x	x	5	0
O=C(Cc1ccccn1)NCC[C@H]1CC[C@@H](NC(=O)Nc2ccc(C(F)(F)F)cc2)[C@@H](CO)O1	1	x	x	-17[16.7 µM]	0	31*
SMILES	CASP6 VEID inh	NSD2 HMT inh	ALR inh	HIV Env fusion	PglD DTNB	F508del corr
C[C@H]1CN([C@@H](C)CO)C(=O)c2cc(C#CC3CCCC3)cnc2O[C@H]1CN(C)C(=O)Nc1ccccc1	-2	x	x	-34[16.7 µM]	4	-4
Nn1c(SCC(=O)Nc2ccc(N3CCOCC3)cc2)nnc1-c1ccccc1F	-6	-1	99*	-13	-2	1
COC(=O)c1cccc(NC(=O)/C=C/c2ccc([N+](=O)[O-])cc2)c1	4	-1	0	9	x	-1
COc1ccc2nc3ccccc3nc2c1N	5	41	99*	-55	7	1
CO[C@@H]1CN(C)C(=O)c2ccc(NC(=O)Nc3ccc4c(c3)OCO4)cc2OC[C@H](C)NC[C@H]1C	-1	x	x	-19[16.7 µM]	1	1
Cc1ccc2cc(CN(CC3CCCO3)C(=O)NC3CCCCC3)c(=O)[nH]c2c1C (configuration not stated)	x	2	0	-98	5	x
O=C(NCC(c1cccs1)N1CCOCC1)c1ccc(OCc2ccccc2)cc1 (configuration not stated)	2	5	0	-10	-2	9.1*
C[C@@H]1CN([C@@H](C)CO)C(=O)c2cc(C#Cc3ccccn3)cnc2O[C@@H]1CN(C)C(=O)c1ccccn1	-3	x	x	-2[16.7 µM]	-4	0
O=C(CSc1nnc(Nc2ccccc2F)s1)NC(=O)CN1CCCC1=O	42*	4	6	x	-1	-1
Cc1ccc(NC(=O)CSc2nc(=O)n(CCN(C)C)c3c2CCCC3)cc1Cl	2	5	98*	0	x	-1
Oc1cccc(Nc2c3ccccc3nc3ccccc23)c1	-1	-1	99*	-27	1	0
COc1ccc(-n2nnnc2S(=O)(=O)Cc2ccc(C(=O)O)cc2)cc1	x	7	98*	u	-2	x
O=C(NCc1ccccc1)c1ccc(C(=O)NCc2ccccc2)cc1	1	-1	x	82*	x	-2
O=C(CCl)NC(=O)NC12CC3CC(CC(C3)C1)C2	24	5	86*	-7	5	-1
CCOC(=O)C1=C(COC(=O)c2ccc([N+](=O)[O-])o2)NC(=O)NC1C (configuration not stated)	43*	28	12	x	2	2
CCCC(=O)Nc1ccc2c(c1)C(=O)N(C)[C@H]1CC[C@@H](CC(=O)Nc3cn(C)nc3C)O[C@@H]1CO2	-1	x	x	x	-3	-1
O=C(O)c1cnc(-c2ccccc2)nc1Sc1ccccc1	x	4	1	3	2	x

High-throughput results from PubChem BioAssay.
